Data as given in PubChem BioAssay (NCI).
The panel holds about 79,000 compounds, 15% with a hit somewhere; the sample as a whole holds those more often. Cut-off read from the data, not from the text of the source: active = growth inhibition above about 70%; inactive = the rest.

Assays:
[1] = NCI Yeast Anticancer Drug Screen. Data for the rad50 strain (AID 155);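 note: 0% = growth of vehicle-only cultures of the same strain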; settings: S. cerevisiae rad50 strain growth inhibition; at 50.0 µM; stronger effect = higher value
Procedure, shortened: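 Compounds were tested on a yeast strain with an engineered DNA damage repair alteration; the reported value is growth inhibition normalised to vehicle treatment.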

[2] = NCI Yeast Anticancer Drug Screen. Data for the mec2-1 strain (AID 157); settings: S. cerevisiae mec2-1 strain, at 50.0 µM, stronger effect = higher value
Procedure, shortened: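 mec2-1 yeast strain, carrying an alteration in DNA damage repair or cell cycle control, was exposed to compounds; growth inhibition was measured relative to vehicle-treated controls.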

[3] = NCI Yeast Anticancer Drug Screen. Data for the sgs1 mgt1 strain (AID 161);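 note: 0% = growth of cultures given vehicle only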; settings: S. cerevisiae sgs1 mgt1 strain, at 50.0 µM, stronger effect = higher value
Procedure, shortened: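 Yeast cells carrying a defined DNA-repair defect were exposed to test compounds. Growth inhibition was measured relative to vehicle-treated controls.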

[4] = NCI Yeast Anticancer Drug Screen. Data for the cln2 rad14 strain (AID 165);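 note: 0% = growth equal to vehicle treated cultures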; settings: S. cerevisiae cln2 rad14 strain, at 50.0 µM, stronger effect = higher value
Procedure, shortened: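 Yeast carrying cln2 and rad14 alterations (cell cycle control and DNA damage repair) were exposed to compounds. Growth inhibition was measured against vehicle-treated controls.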

[5] = NCI Yeast Anticancer Drug Screen. Data for the bub3 strain (AID 167); settings: S. cerevisiae bub3 mutant strain, at 50.0 µM, stronger effect = higher value
Procedure, shortened: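 Growth of a checkpoint-deficient yeast mutant is measured after compound exposure. Values represent inhibition relative to vehicle.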

[6] = NCI Yeast Anticancer Drug Screen. Data for the mlh1 rad18 strain (AID 175); settings: S. cerevisiae mlh1 rad18 strain growth inhibition; at 50.0 µM; stronger effect = higher value
Procedure, shortened: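 Growth inhibition of the yeast strain was measured after compound exposure and expressed relative to vehicle-treated controls. The strain carries defined defects in DNA damage repair.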

Measured: growth inhibition

Cn1c2c(c3ccccc31)CCN(CCCCN1CCc3c(n(C)c4ccccc34)C1=O)C2
inactive: [1] -0.05% | [2] -24.4% | [3] -19.3% | [4] 5.25% | [5] -5% | [6] -12.8%

COc1ccc(-c2ccccc2)cc1NC(C)=O
inactive: [1] 9.8% | [2] 15.2% | [3] 6.75% | [4] 20.9% | [5] 14% | [6] 16.5%

CCc1nc2c(c(=O)n(C)c(=O)n2C)n1C
inactive: [1] -2.65% | [2] -4.15% | [3] -8.45% | [4] -3.85% | [5] 2.85% | [6] -7.5%

CCC(C)(O)C#CC(C)(O)CC (stereo unspecified)
inactive: [1] -0.1% | [2] -0.95% | [3] 11.8% | [4] -63% | [5] 9.8% | [6] -40.8%

Cc1cccc(C(=O)OC(=O)c2cccc(C)c2)c1
inactive: [1] -3.85% | [2] -37% | [3] -9.75% | [4] -6% | [5] -23.9% | [6] 10.3%

CC(=O)Oc1nc2ccccc2n1C(C)=O
inactive: [1] 15.3% | [2] 20.9% | [3] 20.6% | [4] -5.1% | [5] 39.5% | [6] 5.55%

O=C1CC=C2C3CC4N(CCC45c4ccccc4N1C25)C/C3=C\CBr (stereo unspecified)
inactive: [1] -8.45% | [2] -21.8% | [3] -7.95% | [4] 8.15% | [5] 7.2% | [6] -5.95%

O=c1cc(-c2ccc(Cl)cc2)oc2cc(OCCCOc3ccc4c(=O)cc(-c5ccc(Cl)cc5)oc4c3)ccc12
inactive: [1] 40.9% | [2] 37.5% | [3] 12.8% | [4] -33.1% | [5] 19.9% | [6] 25.1%

CCC(CC)(CO)CO
inactive: [1] 8.75% | [2] -5.75% | [3] -4.3% | [4] 16.1% | [5] -0.55% | [6] -1.55%

C[N+](C)(C)c1cc(Br)c(O)c(Br)c1
inactive: [1] 1.85% | [2] 31.9% | [3] 12% | [4] -2.75% | [5] 41.2% | [6] 33%

COC(=O)c1c(O)c2c(c3c1OC(C)(C)CC3)OC(C)(C)CC2
inactive: [1] -13.3% | [2] 0.1% | [3] -17.1% | [4] -2.55% | [5] 8.05% | [6] 11.4%

CC(=O)Nc1nc(Cl)c2cc[nH]c2n1
inactive: [1] -1.05% | [2] 2.5% | [3] -5.5% | [4] -10.3% | [5] -11.9% | [6] -11.6%

COC(=O)NCCCCl
inactive: [1] 5.25% | [2] -10.7% | [3] 3.5% | [4] -14.2% | [5] -0.3% | [6] 3.15%

CC1(C)CS(=O)(=O)CC(C)(C)C(=N/N)/C1=N\N
inactive: [1] 20.1% | [2] 26.9% | [3] -13.2% | [4] 5.8% | [5] -6.95% | [6] -18.2%

C[Si](C)(C)c1ccc(C(N)=O)cc1
inactive: [1] 14.4% | [2] 16.4% | [3] 3.3% | [4] 8.3% | [5] 8.65% | [6] 8.7%

CN1CCCCC1CCN1CCCCC1 (stereo unspecified)
inactive: [1] -38.9% | [2] -10.2% | [3] -7.8% | [4] -39.5% | [5] -17.9% | [6] 1.3%

CCCCCCCCC(Cl)C(Cl)CCCCCCCC(=O)OC (stereo unspecified)
inactive: [1] -30.2% | [2] -33% | [3] -20.3% | [4] -13.8% | [5] -5.15% | [6] -22.1%

Cc1cc(N(C)c2ccccc2)nc(N(C)c2ccccc2)n1
inactive: [1] -24.4% | [2] -16.6% | [3] -6.05% | [4] -14.6% | [5] -23.3% | [6] -61.5%

CC1CC2=C(C(=O)c3ccccc3C2=O)C(C)O1 (stereo unspecified)
inactive: [1] 3.15% | [2] -29.5% | [3] -4.4% | [4] -31.7% | [5] 41.5% | [6] 9.1%

NC(=S)c1cc[n+]([O-])cc1
inactive: [1] 8.65% | [2] 2.55% | [3] 5.4% | [4] -11.2% | [5] -7.2% | [6] -3.8%

CC1CCOCO1 (stereo unspecified)
inactive: [1] -3.3% | [2] 0.1% | [3] -1.05% | [4] 1.75% | [5] 13.1% | [6] -9.2%

CC(C)c1ccc(/C=C2\CCC/C(=C\c3ccc(C(C)C)cc3)C2=O)cc1
inactive: [1] -6.7% | [2] -17.1% | [3] 9.5% | [4] -12.2% | [5] -20.4% | [6] -3.5%

O=C1CN(c2cccc(Cl)c2)C(=O)CN1NCNN1CC(=O)N(c2cccc(Cl)c2)CC1=O
inactive: [1] -12.8% | [2] -0.1% | [3] 3.9% | [4] 6.65% | [5] -6.8% | [6] 2.75%

CCOC(=O)C(N)CSSCC(N)C(=O)OCC (stereo unspecified)
inactive: [1] 5.55% | [2] -3.35% | [3] -4.4% | [4] -11.6% | [5] 8.95% | [6] -4.85%

O=C(Nc1ccc(Cl)cc1)Nc1nnc(-c2ccc(-c3nnc(NC(=O)Nc4ccc(Cl)cc4)o3)cc2)o1
inactive: [1] 28.4% | [2] 0.4% | [3] 26.4% | [4] -34.3% | [5] 18% | [6] 21.6%

C/C(O)=C(\C=N\C(=S)N=Nc1c(O)[nH]c2ccccc12)C(=O)Nc1ccccc1C
inactive: [1] 51.5% | [2] 36.6% | [3] 43.4% | [4] 32.5% | [5] 62% | [6] 62%

COC(=O)[C@H]1[C@H]2C[C@@H]3c4[nH]c5ccccc5c4CCN3C[C@H]2C[C@@H](OC(=O)c2cc(OC)c(OC)c(OC)c2)[C@@H]1OC
inactive: [1] 15.8% | [2] -7.35% | [3] 17.1% | [4] 5.6% | [5] 18.5% | [6] 17.3%

CCCCCc1ccccc1OCC1CO1 (stereo unspecified)
inactive: [1] 6.75% | [2] -9.15% | [3] -17.6% | [4] 11.6% | [5] 5.1% | [6] 27.2%

CCN(CC)C(=O)c1ccc[n+](Cc2ccc(Cl)c(Cl)c2)c1
inactive: [1] 3.15% | [2] -8.25% | [3] -8.75% | [4] 6.45% | [5] 1.2% | [6] 9.25%

FC1(F)C2(OCCO2)C(F)(F)C12OCCO2
inactive: [1] -1.6% | [2] -5.25% | [3] -1.8% | [4] -1.1% | [5] -8.5% | [6] -4.8%

COc1cccc(S(=O)(=O)c2c(C)cc(C)cc2C)c1
inactive: [1] -12.7% | [2] -12.6% | [3] -12.8% | [4] -42% | [5] 1.1% | [6] -12.8%

Cc1cccc(C)c1NCC1CO1 (stereo unspecified)
inactive: [1] -17.4% | [2] -14.3% | [3] -6.3% | [4] 13.2% | [5] -17.6% | [6] -11.2%

N/N=C(\NN)c1ccccc1
inactive: [1] 11.7% | [2] 12.2% | [3] -4.2% | [4] -47.5% | [5] 0.75% | [6] 11.7%

CN1CC2=C(C1)C(N(C(=O)c1ccc(-c3ccccc3)cc1)C(=O)c1ccc(-c3ccccc3)cc1)=NCN2
inactive: [1] 11.4% | [2] 3.25% | [3] 16.1% | [4] 10.6% | [5] 0.6% | [6] 21.6%

C/[N+]([O-])=N/COC1OC(COC2OCC(O)C(O)C2O)C(O)C(O)C1O (stereo unspecified)
inactive: [1] 7.5% | [2] -0.4% | [3] 25.6% | [4] 13.8% | [5] 8.85% | [6] 3.7%

N#CC(=C1C=CC(=NO)C=C1)c1ccc(Cl)cc1
inactive: [1] -0.05% | [2] 2.5% | [3] 8.3% | [4] -124% | [5] 20.9% | [6] 1.9%

CN(N=O)c1nc2c(C(N)=O)ncn2s1
inactive: [1] 10.2% | [2] 16.4% | [3] 4.95% | [4] 2.2% | [5] 13.9% | [6] 24.1%

CN(C)C1CS(=O)(=O)OC2=C1COCC2 (stereo unspecified)
inactive: [1] -16.4% | [2] 9.8% | [3] -0.7% | [4] -3.8% | [5] 15.8% | [6] 2.55%

O=C(CC(=O)C(F)(F)F)Nc1cccc2ccccc12
inactive: [1] 6.65% | [2] -3.1% | [3] 10.6% | [4] -84.5% | [5] 0.1% | [6] 1.05%

CC(C)Cc1ccc(OC(=O)Nc2ccccc2)cc1
inactive: [1] -7.5% | [2] -1.6% | [3] -2.9% | [4] -3.4% | [5] -13.5% | [6] 2.05%

O=C1NC(=O)C(c2ccccc2)(C2CCOCC2)N1 (stereo unspecified)
inactive: [1] 11.1% | [2] 3.05% | [3] -2.65% | [4] -54.9% | [5] -9.65% | [6] 28.4%
